Test results published in PubChem BioAssay (NCI).
The panel holds about 83,000 compounds, 20% with a hit somewhere; the sample as a whole holds those more often.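 Values shown are percent growth following 48 h exposure of cells in 96-well plates to a single concentration of compound; below 10 was considered active.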 Unmarked numbers belong to inactive results. Activity calls are given as the source filed them.

What was measured:
Experiment in all cases: NCI-60 one-dose screen, 48 h (100 = growth as untreated, 0 = no growth, -100 = all killed)
NCI-H226 lung = conditions: 10 µM
NCI-H322M lung = conditions: 10 µM
HOP-62 NSCLC = conditions: 10 µM
NCI-H460 lung = conditions: 10 µM
A549/ATCC NSCLC = conditions: 10 µM
COLO 205 colon = conditions: 10 µM
DU-145 prostate = conditions: 10 µM
K-562 leukemia = conditions: 10 µM
SF-539 CNS = conditions: 10 µM
M14 melanoma = conditions: 10 µM
HCT-15 colon = conditions: 10 µM
HT29 colon = conditions: 10 µM
SNB-75 CNS = conditions: 10 µM
U251 CNS = conditions: 10 µM
LOX IMVI melanoma = conditions: 10 µM
MOLT-4 leukemia = conditions: 10 µM
SR leukemia = conditions: 10 µM
RPMI-8226 leukemia = conditions: 10 µM
SK-OV-3 ovarian = conditions: 10 µM
MDA-MB-468 breast = conditions: 10 µM unless noted

| SMILES | growth (NCI-H226 lung) | growth (NCI-H322M lung) | growth (HOP-62 NSCLC) | growth (NCI-H460 lung) | growth (A549/ATCC NSCLC) | growth (COLO 205 colon) | growth (DU-145 prostate) | growth (K-562 leukemia) | growth (SF-539 CNS) | growth (M14 melanoma) | growth (HCT-15 colon) | growth (HT29 colon) | growth (SNB-75 CNS) | growth (U251 CNS) | growth (LOX IMVI melanoma) | growth (MOLT-4 leukemia) | growth (SR leukemia) | growth (RPMI-8226 leukemia) | growth (SK-OV-3 ovarian) | growth (MDA-MB-468 breast) |
| --- | --- | --- | --- | --- | --- | --- | --- | --- | --- | --- | --- | --- | --- | --- | --- | --- | --- | --- | --- | --- |
| Cn1cc(-c2cc3nc(-c4c[nH]c5ccccc45)cc(N)n3n2)c2cc(Cl)ccc21 | -30.4% (active) | -98.8% (active) | -86.4% (active) | -58.2% (active) | -84.6% (active) | -89.9% (active) | -92.6% (active) | 0.698% (active) | -92.5% (active) | -89.3% (active) | -84% (active) | -69.3% (active) | -65.9% (active) | -91.8% (active) | -91.6% (active) | -48.8% (active) | -8.96% (active) | -25.5% (active) | -94.7% (active) | -85.9% (active) |
| COc1ccc(Cn2cc(C#N)c(N)c2C(C)=O)c(OC)c1 | 102% | 103% | 105% | 108% | 103% | 125% | 107% | 103% | 96.2% | 99.8% | 102% | 117% | 111% | 105% | 99.6% | 105% | 106% | 105% | 99.8% | 99.5% |
| O=C(CN1CCN(c2ncnc3c2cnn3-c2ccccc2)CC1)Nc1ccc(Cl)cc1 | 67.5% | 78.9% | 85.7% | 53.3% | 67% | 56.7% | 57.5% | 42.4% | 76.1% | 59.4% | 45% | 63.4% | 69.7% | 66.7% | 39.9% | 7.06% (active) | 36.9% | 44.4% | 79.2% | 42.5% |
| CCOc1ccc(/C=N/NC(=O)Cn2nc(Cc3ccc(OC)cc3)c3onc(C)c3c2=O)cc1 | 6.7% (active) | 62.1% | 7.48% (active) | -7.59% (active) | 0.727% (active) | 50.4% | 14.4% | 44.7% | -32.6% (active) | 39% | 49.9% | 16.6% | -39.9% (active) | 4.53% (active) | 4.69% (active) | 58.3% | 29.8% | 67.9% | -26.6% (active) | 40.4% |
| O=C1S/C(=C\c2ccc([N+](=O)[O-])cc2)C(=O)N1CCN1CCCCC1 | 105% | 107% | 112% | 115% | 110% | 113% | 119% | 98.1% | 112% | 98.6% | 92.6% | 121% | 104% | 102% | 98.6% | 101% | 111% | 106% | 102% | 99.5% |
| COc1ccc(Cc2nn(CC(=O)N/N=C/c3ccc(Br)cc3)c(=O)c3c(C)noc23)cc1 | 55.3% | 62.6% | 2.75% (active) | 9.38% (active) | 6.92% (active) | 52.2% | 55.4% | 51.8% | 13% | 57.6% | 63.8% | 63.4% | -30.1% (active) | -27.7% (active) | 25.9% | 63.2% | 38.5% | 55.4% | -30% (active) | 26.4% |
| O=C(c1ccc(F)cc1)C(c1c[nH]c2ccccc12)c1c[nH]c2ccccc12 | 36.5% | 90.5% | 91.5% | 33.9% | 91.7% | 97.7% | 33.5% | 5.35% (active) | 88% | 74.7% | 7.29% (active) | 30.8% | 79.1% | 74.8% | -76.3% (active) | 26.6% | 10.5% | 18.9% | 99.9% | 23.1% |
| Fc1ccc(-c2csc(Nc3cccc(Nc4nc(-c5ccc(F)cc5)cs4)c3)n2)cc1 | 51.5% | 60.1% | 72.7% | 40.4% | 62.8% | 75.7% | 67.7% | 36% | 70.9% | 66.8% | 52.5% | 62.3% | 95.2% | 62.7% | 39.3% | 46.4% | 51.4% | 49.5% | 86.8% | 38.6% |
| Cn1cc(-c2nnc(N)nc2-c2c[nH]c3ccc(F)cc23)c2cc(Br)cnc21 | 89.3% | 79.1% | 56.8% | 39.7% | 66.2% | 72.6% | 89.4% | 42.8% | 64.5% | 77.4% | 59.8% | 71.6% | 59.1% | 57.1% | 47% | 4.34% (active) | 9.16% (active) | 59.1% | 98.8% | 13.8% |
| O=C(CN1CCN(c2ncnc3c2cnn3-c2ccccc2)CC1)Nc1ccc(Br)cc1 | 62.5% | 77.2% | 84.6% | 57.7% | 75.2% | 70.6% | 67.9% | 42.8% | 82.3% | 59.3% | 45.2% | 73.3% | 80.9% | 76.2% | 81.8% | 15% | 40.3% | 42.6% | 76.7% | 49.2% |
| Cn1cc(-c2cc(N)n3nc(-c4cn(C)c5ccccc45)cc3n2)c2cc(F)ccc21 | -39.8% (active) | -19.1% (active) | -64.6% (active) | -61.6% (active) | -23.5% (active) | -82.3% (active) | -2.27% (active) | 0.146% (active) | -81.6% (active) | -83.6% (active) | -80.2% (active) | -72.2% (active) | -67% (active) | -77% (active) | -86.2% (active) | -14.4% (active) | 9.63% (active) | -13.3% (active) | -77.7% (active) | -36.3% (active) |
| CC1(C)CC[C@]2(C(=O)O)CC[C@]3(C)C(=CCC4[C@@]5(C)C[C@@H](O)[C@@H]6OC(c7cccc(F)c7)OC[C@@]6(C)C5CC[C@]43C)C2C1 (some centres undefined) | 39.9% | 34.2% | 49.5% | 27.6% | 19.8% | 15.2% | 36.7% | 21.1% | 70.2% | 46% | 23% | 28.1% | 81.6% | 11.6% | 27.6% | 18.5% | 22.4% | 21.1% | 82.7% | 23.5% |
| CCOC(=O)C1=C(N)N(c2ccc(C)cc2)C2=C(C(=O)CC(C)(C)C2)C1c1ccccc1Br (centres undefined) | 84.9% | 99% | 90.8% | 53.5% | 80.9% | 62.7% | 102% | 50.6% | 104% | 83% | 58.4% | 62.5% | 87.2% | 80.7% | 88.8% | 29.1% | 65.7% | 35.5% | 91.9% | 77% |
| COc1cc2oc(-c3cccc(C(=O)Nc4ccc(Cl)cc4)c3)cc(=O)c2c(OCCN)c1OC | -76.6% (active) | -93.7% (active) | -62.7% (active) | -87.2% (active) | -58.3% (active) | -75.8% (active) | -99% (active) | -43.9% (active) | -83.2% (active) | -89.7% (active) | -76.6% (active) | -91.2% (active) | -73.5% (active) | -84.2% (active) | -84.3% (active) | -59.2% (active) | -48.6% (active) | -64.2% (active) | -84.6% (active) | -73.4% (active) |
| C#CCOc1cc(N(CC)CC)ccc1C(C(=O)NC(C)(C)C)N(C(=O)C1CCc2cc(F)ccc2O1)c1ccc(F)cc1F (centres undefined) | 42.9% | 81.6% | 51.6% | 26.4% | 37.5% | 25.8% | 50.1% | 18.3% | 55.9% | 43.3% | 34.9% | 58.3% | 64.4% | 27.1% | -5.11% (active) | 6.84% (active) | 26.6% | 25.6% | 46.8% | – |
| Cc1ccc(S(=O)(=O)N2CCN(S(=O)(=O)c3oc(-c4ccccc4)nc3C#N)CC2)cc1 | 69.2% | 84.8% | 100% | 76.2% | 74.7% | 92.3% | 85.6% | 66.1% | 101% | 84.8% | 82.5% | 80.2% | 92.6% | 84.4% | 8.41% (active) | 56.8% | 31.4% | 74.7% | 87.9% | 66.2% |
